Our source for the binding signal values is publication PMC7862700, “An all-to-all approach to the identification of sequence-specific readers for epigenetic DNA modifications on cytosine”.

What all share (assay): DAPPL (digital affinity profiling via proximity ligation, sequencing); 10 mM Tris-HCl pH 7.5, 50 mM NaCl, 1 mM DTT, 4% glycerol, room temperature, 30 min; GST-TFs on glutathione beads, 16-mer random dsDNA library, 0.1% formaldehyde crosslink after washing; high values mean tight binding
Holding throughout (details): protein: recombinant; tags: N-terminal GST; dsDNA, one strand shown

Assay [1] deals with T1, FLI1 (Homo sapiens, UniProt Q01543 1-452).
T1 sequence: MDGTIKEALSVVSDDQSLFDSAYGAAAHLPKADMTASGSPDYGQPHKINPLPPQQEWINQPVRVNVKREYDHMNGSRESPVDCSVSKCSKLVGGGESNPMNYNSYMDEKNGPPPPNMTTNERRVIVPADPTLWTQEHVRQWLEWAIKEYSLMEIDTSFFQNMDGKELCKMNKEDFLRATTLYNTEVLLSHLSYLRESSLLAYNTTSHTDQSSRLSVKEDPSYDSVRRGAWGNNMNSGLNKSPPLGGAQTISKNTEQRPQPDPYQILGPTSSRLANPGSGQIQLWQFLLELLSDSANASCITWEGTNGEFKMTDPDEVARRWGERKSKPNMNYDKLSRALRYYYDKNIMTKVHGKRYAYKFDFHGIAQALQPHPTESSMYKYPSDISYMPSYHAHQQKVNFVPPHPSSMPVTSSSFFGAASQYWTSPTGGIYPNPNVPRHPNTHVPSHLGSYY
In a few lines:
(§1)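 Sequencing on an Illumina NextSeq500 followed washing, crosslinking with 0.1% formaldehyde, proximity ligation (BsaI/T4 ligase, 1 h, 37 °C) and PCR amplification of pools that had been incubated for 30 min at room temperature with 200 nmole of a random double-stranded 16-mer DNA library in Tris/NaCl/DTT/glycerol buffer. Each pool held DNA-barcoded human transcription factors, expressed in yeast as GST fusions and captured on glutathione beads, plus a tag-only sample. Binding signal is a hexamer's read frequency for a factor divided by its frequency in the tag-only sample.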

In assay [2] the target is T2, ELK1 (Homo sapiens, UniProt P19419 1-428).
T2 sequence: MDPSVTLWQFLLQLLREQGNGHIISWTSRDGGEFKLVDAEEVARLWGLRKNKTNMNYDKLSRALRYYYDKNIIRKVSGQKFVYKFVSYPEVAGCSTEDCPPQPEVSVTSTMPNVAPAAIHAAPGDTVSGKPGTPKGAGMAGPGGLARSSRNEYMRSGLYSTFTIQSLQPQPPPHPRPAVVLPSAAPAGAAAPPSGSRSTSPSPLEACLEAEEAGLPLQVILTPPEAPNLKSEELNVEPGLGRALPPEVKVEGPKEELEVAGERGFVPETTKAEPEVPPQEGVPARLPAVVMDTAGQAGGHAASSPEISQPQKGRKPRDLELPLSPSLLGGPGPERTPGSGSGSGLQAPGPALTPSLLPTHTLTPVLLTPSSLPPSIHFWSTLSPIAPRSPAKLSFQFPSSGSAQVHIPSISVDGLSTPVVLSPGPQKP
Put shortly: as §1

In assay [3] the target is T3, GABPA (Homo sapiens, UniProt Q06546 1-454).
T3 sequence: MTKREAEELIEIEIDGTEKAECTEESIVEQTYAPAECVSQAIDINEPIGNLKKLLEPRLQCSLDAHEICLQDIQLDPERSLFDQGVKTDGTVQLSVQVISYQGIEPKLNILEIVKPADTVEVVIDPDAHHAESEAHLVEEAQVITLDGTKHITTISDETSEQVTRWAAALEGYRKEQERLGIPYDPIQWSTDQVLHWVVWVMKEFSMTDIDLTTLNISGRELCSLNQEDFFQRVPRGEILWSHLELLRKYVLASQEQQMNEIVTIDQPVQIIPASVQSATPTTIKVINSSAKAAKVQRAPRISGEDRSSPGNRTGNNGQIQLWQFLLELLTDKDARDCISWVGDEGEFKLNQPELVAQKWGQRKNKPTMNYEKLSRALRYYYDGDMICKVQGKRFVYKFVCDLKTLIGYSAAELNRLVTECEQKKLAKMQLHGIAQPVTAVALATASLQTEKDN
In a few lines:
as §1

Assay [4] has as its target T4, ERG (Homo sapiens, UniProt P11308 1-479).
T4 sequence: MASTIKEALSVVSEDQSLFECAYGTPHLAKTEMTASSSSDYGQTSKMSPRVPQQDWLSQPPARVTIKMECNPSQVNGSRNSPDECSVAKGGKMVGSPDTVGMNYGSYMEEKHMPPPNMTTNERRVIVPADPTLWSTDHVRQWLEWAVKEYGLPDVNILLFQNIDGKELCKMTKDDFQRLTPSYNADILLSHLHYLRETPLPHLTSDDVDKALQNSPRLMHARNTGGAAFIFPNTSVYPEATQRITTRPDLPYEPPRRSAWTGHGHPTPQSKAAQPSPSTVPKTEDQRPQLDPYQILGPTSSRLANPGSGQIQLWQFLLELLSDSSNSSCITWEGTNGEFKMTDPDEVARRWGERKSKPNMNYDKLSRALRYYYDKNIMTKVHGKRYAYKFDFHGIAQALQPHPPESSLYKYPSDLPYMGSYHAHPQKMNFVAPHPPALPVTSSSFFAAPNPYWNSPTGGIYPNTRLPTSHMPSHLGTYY
Put shortly: as §1

The target of assay [5] is ELF1 (Homo sapiens, UniProt P32519 1-619). In a few lines:
as §1

The target of assay [6] is T5, EHF (Homo sapiens, UniProt Q9NZC4 1-300).
T5 sequence: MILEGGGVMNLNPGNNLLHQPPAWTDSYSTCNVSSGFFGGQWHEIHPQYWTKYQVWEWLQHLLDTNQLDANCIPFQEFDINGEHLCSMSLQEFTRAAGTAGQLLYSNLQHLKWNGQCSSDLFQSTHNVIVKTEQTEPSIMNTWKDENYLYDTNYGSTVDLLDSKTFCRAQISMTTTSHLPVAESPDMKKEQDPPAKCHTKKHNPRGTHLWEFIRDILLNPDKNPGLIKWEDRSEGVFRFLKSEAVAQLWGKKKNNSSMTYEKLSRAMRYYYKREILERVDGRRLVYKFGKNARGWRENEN
In a few lines:
as §1

Assay [7] addresses SPI1 (Homo sapiens, UniProt P17947 1-270). In a few lines: as §1
Assay [8] concerns the target SPIB (Homo sapiens, UniProt Q01892 1-262). Put shortly:
as §1

For assay [9], the target named is T6, ELK3 (Homo sapiens, UniProt P41970 1-407).
T6 sequence: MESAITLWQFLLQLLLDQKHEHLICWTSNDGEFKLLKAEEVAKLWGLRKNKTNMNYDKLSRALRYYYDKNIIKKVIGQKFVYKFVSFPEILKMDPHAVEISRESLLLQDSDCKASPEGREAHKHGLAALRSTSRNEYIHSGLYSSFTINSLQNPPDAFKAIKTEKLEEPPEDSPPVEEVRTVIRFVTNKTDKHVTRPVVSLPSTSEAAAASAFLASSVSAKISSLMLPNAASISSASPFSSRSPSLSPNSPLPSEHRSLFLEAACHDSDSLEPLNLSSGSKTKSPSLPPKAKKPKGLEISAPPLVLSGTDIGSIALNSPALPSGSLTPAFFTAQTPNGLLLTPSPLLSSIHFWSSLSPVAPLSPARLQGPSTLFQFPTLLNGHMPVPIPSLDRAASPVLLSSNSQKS
Put shortly:
as §1

Assay [10] deals with T7, FEV (Homo sapiens, UniProt Q99581 1-238).
T7 sequence: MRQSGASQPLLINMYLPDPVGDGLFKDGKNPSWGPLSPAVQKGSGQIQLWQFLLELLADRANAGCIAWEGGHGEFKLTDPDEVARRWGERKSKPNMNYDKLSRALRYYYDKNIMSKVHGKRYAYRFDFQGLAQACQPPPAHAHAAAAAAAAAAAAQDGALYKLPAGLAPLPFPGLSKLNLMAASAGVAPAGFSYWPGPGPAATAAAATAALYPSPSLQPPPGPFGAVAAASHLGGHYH
Put shortly: as §1

For assay [11], the target named is ETV5 (Homo sapiens, UniProt P41161 1-510). Put shortly:
as §1

Assay [12] addresses T8, SPIC (Homo sapiens, UniProt Q8N5J4 1-248).
T8 sequence: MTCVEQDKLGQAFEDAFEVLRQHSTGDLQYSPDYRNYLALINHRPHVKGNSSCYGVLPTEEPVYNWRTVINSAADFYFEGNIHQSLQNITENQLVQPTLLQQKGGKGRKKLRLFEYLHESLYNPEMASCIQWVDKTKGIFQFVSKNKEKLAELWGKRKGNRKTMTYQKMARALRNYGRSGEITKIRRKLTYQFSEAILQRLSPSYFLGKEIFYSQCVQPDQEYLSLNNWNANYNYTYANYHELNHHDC
Put shortly:
as §1

Assay [13] has as its target ELF4 (Homo sapiens, UniProt Q99607 1-663). Put shortly: as §1
Assay [14] addresses T9, ELK4 (Homo sapiens, UniProt P28324-2 1-405).
T9 sequence: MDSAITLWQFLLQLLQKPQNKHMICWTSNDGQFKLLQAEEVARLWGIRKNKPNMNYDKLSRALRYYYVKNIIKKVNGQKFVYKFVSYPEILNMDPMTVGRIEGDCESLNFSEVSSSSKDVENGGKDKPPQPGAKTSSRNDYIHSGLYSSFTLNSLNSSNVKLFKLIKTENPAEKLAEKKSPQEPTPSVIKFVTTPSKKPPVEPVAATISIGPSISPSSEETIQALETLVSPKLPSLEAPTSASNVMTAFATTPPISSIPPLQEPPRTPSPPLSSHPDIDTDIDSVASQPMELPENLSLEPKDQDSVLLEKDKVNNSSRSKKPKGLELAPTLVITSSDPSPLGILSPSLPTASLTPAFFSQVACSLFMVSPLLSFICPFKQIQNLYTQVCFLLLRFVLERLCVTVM
In a few lines:
as §1

Assay [15] concerns the target T10, ETV2 (Homo sapiens, UniProt O00321 1-342).
T10 sequence: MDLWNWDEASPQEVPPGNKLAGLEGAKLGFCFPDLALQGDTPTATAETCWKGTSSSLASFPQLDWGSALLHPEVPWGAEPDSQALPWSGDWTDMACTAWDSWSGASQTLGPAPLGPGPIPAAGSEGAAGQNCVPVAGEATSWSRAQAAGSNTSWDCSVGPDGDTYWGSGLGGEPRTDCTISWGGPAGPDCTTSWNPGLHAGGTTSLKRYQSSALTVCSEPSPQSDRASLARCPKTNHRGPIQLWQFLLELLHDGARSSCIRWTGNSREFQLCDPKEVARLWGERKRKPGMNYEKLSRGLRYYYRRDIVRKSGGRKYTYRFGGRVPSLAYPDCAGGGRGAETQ
Put shortly:
as §1

Assay [16] concerns the target T11, ELF3 (Homo sapiens, UniProt P78545 1-371).
T11 sequence: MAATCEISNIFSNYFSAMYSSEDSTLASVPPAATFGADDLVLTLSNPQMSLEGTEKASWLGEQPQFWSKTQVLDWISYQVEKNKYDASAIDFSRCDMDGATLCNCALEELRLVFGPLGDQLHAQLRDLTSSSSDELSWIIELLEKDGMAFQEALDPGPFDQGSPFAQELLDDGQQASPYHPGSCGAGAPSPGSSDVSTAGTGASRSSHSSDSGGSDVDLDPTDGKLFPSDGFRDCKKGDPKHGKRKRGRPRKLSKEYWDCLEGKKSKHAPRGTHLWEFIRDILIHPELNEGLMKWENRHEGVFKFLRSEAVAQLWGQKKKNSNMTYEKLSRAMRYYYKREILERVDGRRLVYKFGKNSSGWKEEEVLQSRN
Put shortly: as §1

The target in assay [17] is ETV1 (Homo sapiens, UniProt P50549 1-477). In a few lines:
as §1

Sequence of ELF1 (P32519 whole entry): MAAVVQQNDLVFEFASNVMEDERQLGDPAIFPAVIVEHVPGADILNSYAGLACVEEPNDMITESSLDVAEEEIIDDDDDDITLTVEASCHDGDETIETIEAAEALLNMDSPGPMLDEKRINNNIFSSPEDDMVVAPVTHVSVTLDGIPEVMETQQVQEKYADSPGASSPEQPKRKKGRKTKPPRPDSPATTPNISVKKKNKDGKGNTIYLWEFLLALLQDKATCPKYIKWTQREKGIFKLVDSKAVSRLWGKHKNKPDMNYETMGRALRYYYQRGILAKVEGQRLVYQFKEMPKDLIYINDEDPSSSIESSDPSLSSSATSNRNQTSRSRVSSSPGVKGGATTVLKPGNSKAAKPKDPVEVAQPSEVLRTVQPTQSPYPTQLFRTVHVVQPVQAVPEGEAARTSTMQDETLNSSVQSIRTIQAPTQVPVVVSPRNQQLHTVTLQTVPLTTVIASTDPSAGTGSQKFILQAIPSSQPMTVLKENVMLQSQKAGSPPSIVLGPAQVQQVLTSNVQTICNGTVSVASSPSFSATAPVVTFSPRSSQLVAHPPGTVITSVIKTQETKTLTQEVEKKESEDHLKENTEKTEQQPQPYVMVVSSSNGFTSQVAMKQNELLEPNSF
Sequence of SPIB (Q01892 whole entry): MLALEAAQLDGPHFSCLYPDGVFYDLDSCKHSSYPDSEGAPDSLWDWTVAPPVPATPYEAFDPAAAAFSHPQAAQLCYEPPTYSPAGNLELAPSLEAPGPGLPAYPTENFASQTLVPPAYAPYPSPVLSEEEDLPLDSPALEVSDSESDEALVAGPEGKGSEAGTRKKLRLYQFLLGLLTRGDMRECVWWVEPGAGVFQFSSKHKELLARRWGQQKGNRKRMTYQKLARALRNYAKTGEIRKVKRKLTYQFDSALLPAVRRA
Sequence of ETV1 (P50549 whole entry): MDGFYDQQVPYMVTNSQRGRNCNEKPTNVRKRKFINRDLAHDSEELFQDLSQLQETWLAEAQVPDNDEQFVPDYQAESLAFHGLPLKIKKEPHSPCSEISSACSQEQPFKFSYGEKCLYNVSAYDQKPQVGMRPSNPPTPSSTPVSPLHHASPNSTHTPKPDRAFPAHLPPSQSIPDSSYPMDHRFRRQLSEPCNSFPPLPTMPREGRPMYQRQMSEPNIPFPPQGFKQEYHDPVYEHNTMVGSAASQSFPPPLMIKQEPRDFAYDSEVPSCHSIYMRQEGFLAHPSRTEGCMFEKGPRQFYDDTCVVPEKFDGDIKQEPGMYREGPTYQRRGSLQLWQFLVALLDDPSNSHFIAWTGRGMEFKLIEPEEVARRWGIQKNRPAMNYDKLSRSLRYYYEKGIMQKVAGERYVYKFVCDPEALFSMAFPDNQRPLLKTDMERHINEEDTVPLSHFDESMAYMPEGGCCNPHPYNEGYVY
Sequence of ETV5 (P41161 whole entry): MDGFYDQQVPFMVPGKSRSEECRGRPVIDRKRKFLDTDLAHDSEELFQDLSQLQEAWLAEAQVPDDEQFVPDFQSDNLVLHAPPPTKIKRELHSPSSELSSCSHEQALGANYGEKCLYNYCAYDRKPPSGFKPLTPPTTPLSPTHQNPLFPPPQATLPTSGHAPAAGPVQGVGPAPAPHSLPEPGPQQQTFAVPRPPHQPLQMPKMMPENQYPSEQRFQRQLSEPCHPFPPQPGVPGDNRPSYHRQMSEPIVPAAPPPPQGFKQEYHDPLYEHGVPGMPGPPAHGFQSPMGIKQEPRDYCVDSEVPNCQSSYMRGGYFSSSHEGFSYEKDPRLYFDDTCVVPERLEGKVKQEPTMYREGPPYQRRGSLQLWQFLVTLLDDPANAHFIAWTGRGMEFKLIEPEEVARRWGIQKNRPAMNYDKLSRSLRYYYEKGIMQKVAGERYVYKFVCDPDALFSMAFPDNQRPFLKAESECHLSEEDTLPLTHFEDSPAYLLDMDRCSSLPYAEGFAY
Sequence of ELF4 (Q99607 whole entry): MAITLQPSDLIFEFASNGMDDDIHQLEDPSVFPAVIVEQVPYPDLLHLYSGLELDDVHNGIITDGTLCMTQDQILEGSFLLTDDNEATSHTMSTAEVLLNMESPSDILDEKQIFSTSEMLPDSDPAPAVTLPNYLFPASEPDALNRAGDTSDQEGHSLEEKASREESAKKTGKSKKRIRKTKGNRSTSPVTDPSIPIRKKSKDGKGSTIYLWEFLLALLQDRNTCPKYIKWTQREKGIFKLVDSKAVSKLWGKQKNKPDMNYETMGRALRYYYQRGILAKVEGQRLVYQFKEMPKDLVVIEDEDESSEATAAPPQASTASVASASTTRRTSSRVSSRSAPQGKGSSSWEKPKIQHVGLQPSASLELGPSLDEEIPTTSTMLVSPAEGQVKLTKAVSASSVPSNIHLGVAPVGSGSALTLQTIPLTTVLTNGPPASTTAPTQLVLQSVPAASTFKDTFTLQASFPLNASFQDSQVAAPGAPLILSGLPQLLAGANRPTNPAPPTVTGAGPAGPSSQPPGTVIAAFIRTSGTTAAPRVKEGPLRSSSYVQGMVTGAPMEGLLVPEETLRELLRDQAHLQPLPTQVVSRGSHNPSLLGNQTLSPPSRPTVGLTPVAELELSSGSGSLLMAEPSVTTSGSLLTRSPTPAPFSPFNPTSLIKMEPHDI

TGCATC: the binding signal was 1.35 fold enrichment (6-mer frequency, TF over GST control) in assay [1]; 1.42 fold enrichment (6-mer frequency, TF over GST control) in [2]; 1.38 fold enrichment (6-mer frequency, TF over GST control) in assay [3]; 1.43 fold enrichment (6-mer frequency, TF over GST control) in assay [4]; 1.31 fold enrichment (6-mer frequency, TF over GST control) in assay [5]; 1.33 fold enrichment (6-mer frequency, TF over GST control) in assay [6]. Further, the binding signal in assay [7] was 1.42 fold enrichment (6-mer frequency, TF over GST control); in assay [8], 1.35 fold enrichment (6-mer frequency, TF over GST control); in [9], 1.44 fold enrichment (6-mer frequency, TF over GST control); in assay [10], 1.33 fold enrichment (6-mer frequency, TF over GST control); in assay [11] it was 1.39 fold enrichment (6-mer frequency, TF over GST control); in [12] it was 1.46 fold enrichment (6-mer frequency, TF over GST control). Moreover, the binding signal in assay [13] is 1.31 fold enrichment (6-mer frequency, TF over GST control); in assay [14], 1.22 fold enrichment (6-mer frequency, TF over GST control); in [15], 1.33 fold enrichment (6-mer frequency, TF over GST control); in [16], 1.3 fold enrichment (6-mer frequency, TF over GST control); in [17] it was 1.4 fold enrichment (6-mer frequency, TF over GST control).
